Screens: PubChem BioAssay, National Center for Advancing Translational Sciences (NCATS)
Six1-Eya2 blk – qHTS Assay for Inhibitors of the Six1/Eya2 Interaction; AlphaScreen GST-Six1/His-Eya2 binding, biochemical; hits give low values; activity change, % (test concentration not listed); hit rate 0.56% among 360,000; in the data active = activity change below about -65%; inconclusive = mostly about -30% to -63%; note: % is set by controls: 0 for no effect and ±100 for the full control effect
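Compounds are tested against tagged Six1 and Eya2 proteins bridged by glutathione donor and nickel acceptor beads; after a one-hour incubation at 37 °C without light, AlphaScreen emission is recorded.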
RORg inh – qHTS for inhibitors of ROR gamma transcriptional activity | Drosophila S2 Gal4-RORgamma UAS-luciferase reporter, 20 h | Potency, µM (highest dose often 53.6 µM), inactives show top-dose activity change, negative = inhibition, most hits filed as inhibitors | hit rate 5.4% among 310,000 | AID 2551, 2010; note: potency is the fitted concentration of half-maximal effect; % is set by controls: 0 for no effect and ±100 for the full control effect; nearly all actives have a fitted effect of over 60% in size
Target sequence (P51450 whole entry, looked up, the tested form may be a part): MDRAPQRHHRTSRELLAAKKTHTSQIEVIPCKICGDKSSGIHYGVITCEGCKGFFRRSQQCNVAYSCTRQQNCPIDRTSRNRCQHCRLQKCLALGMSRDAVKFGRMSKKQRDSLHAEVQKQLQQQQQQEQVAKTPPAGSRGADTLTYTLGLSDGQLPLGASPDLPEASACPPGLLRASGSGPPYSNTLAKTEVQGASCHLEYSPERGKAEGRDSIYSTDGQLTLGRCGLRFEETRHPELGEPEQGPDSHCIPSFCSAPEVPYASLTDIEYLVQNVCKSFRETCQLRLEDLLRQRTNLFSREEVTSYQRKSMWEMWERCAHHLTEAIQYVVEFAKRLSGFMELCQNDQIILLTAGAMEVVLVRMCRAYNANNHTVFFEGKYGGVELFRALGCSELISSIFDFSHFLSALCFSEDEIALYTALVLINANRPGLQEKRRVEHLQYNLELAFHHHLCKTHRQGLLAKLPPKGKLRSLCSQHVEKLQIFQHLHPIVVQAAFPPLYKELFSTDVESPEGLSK
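Schneider cells (Drosophila), stable Gal4 DBD–ROR gamma + UAS-luc; 1 hr cmpd preincubation; Cu2+ induction 700 uM final; 20 hr ambient; luminescence.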
p53 reactivator – qHTS assay for re-activators of p53 using a Luc reporter | Potency, µM (doses to about 92.2 µM), without a hit: top-dose activity change, positive = activation, most hits filed as activators | H1299 p53-A138V BP100-luciferase reporter, luminescence, 24 h | hit rate 0.063% among 320,000 | AID 504706, 2011; note: potency is the fitted concentration of half-maximal effect; % of control where 0% means no effect; nearly all actives have a fitted effect of over 45% in size
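p53-null H1299 cells stably carrying temperature-sensitive p53-A138V and a BP100-luciferase reporter were pinned with compounds (4-point, 1:5 series) and held 24 hrs at 37 deg C. Luminescence was read 10 min after detection reagent.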
Gal4-VP16 FLuc – VP16 counterscreen qHTS for inhibitors of ROR gamma transcriptional activity; Potency, µM (highest dose often 53.6 µM), for inactives: at the top dose activity, negative = inhibition, actives largely listed as inhibitors; Drosophila S2 Gal4-VP16 UAS-luciferase, luminescence, 20 h; hit rate 3.5% among 310,000;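 note: Gal4-VP16 expression switched on by copper sulfate through the metallothionein promoter; potency is the fitted concentration of half-maximal effect; % is set by controls: 0 for no effect and ±100 for the full control effect; nearly all actives have a fitted effect of over 50% in size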
CtBP-E1A inh – qHTS Assay for Inhibitors of the CtBP/E1A Interaction. CtBP / adenovirus E1A interaction (AlphaScreen). AlphaScreen GST-E1A/His-CtBP binding, 1536-well; hits give low values. activity change, % (no concentration beside the values). hit rate 0.49% among 340,000. AID 651724, 2012; in the data active = activity change below about -65%; inconclusive = mostly about -30% to -63%; note: % is set by controls: 0 for no effect and ±100 for the full control effect
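In 5 uL wells, 23 nL compound meets equimolar GST-E1A and His-CtBP (5X stock 125 nM each) for 2 h, 37 °C. Beads (5X, 50 ug/mL) then 1 h, 37 °C, dark.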
An asterisk follows results filed as active; ? = inconclusive; . = not tested or not shown; [ ] = dose if it differs, or a comment. Only some compounds are listed: those with a hit (about 5.4% of all), similar ones and a draw of the others. Unless noted, calls come from the whole dose curve; as a rule, active = well fitted curve in the direction sought with a large enough effect; inconclusive = small, poorly fitted or top-dose-only effect, or another doubt; inactive = no such curve, though single readings can be large; an effect the other way counts as inactive or inconclusive.

SMILES	Six1-Eya2 blk	RORg inh	p53 reactivator	Gal4-VP16 FLuc	CtBP-E1A inh
O=C(O)CNC(=O)CC1S/C(=N/N=C2\CSC(=O)N2)NC1=O (stereo not drawn)	-92.5*	-20.1%	-1.1%	8.0%	.
CCN1C(=O)/C(=C\N(C(C)=O)c2ccccc2)OC1=S	1.7	7.94µM*	?	10µM*	-0.2
NC(Cc1ccc(Cl)cc1)c1csc(Nc2ccc(C(F)(F)F)cn2)n1 (stereo not drawn)	-2.7	.	.	.	0.1
Cc1noc(/C=C/c2cccnc2)c1[N+](=O)[O-]	2.2	10µM*	-13.9%	15.8µM*	6.4
Cc1ccc(C(=O)NNC(=S)Nc2cccc3ccccc23)s1	-9.2	0.794µM*	?	-14.3%	-12.7
O=C(N/N=C\c1ccc(-c2ccc([N+](=O)[O-])cc2)o1)c1ccc2c(c1)OCO2	-6.7	-37.3%	-24.4%	?	-3.9
O=C(Nc1nnc(-c2ccccc2)o1)c1ccc(Cl)cc1	-5.3	0.708µM*	.	1.41µM*	-6.9
CC1=CC2(C)NC(=O)C(C)C12 (stereo not drawn)	0.3	.	.	.	-0.3
CCOC(=O)CC1CCCCN1Cc1nc(-c2ccc(F)c(OC)c2)oc1C (stereo not drawn)	-5.2	3.55µM*	0.0%	-13.5%	-0.6
COC(=O)/C=C1\N/C(=N\c2nc(C)cc(C)n2)N(c2ccc(C)c(C)c2)C1=O	12.2	11.2µM*	9.5%	?	7.3
COC(=O)C1=NN(C(=O)c2cccc(Br)c2)C(O)(c2ccc(Cl)cc2)C1 (stereo not drawn)	-10.4	-29.1%	2.3%	-30.0%	.
COc1ccc(-c2noc(CCC(=O)O)n2)cc1	4.9	?	1.8%	?	4.7
Cc1ccc(S(=O)(=O)Nc2cc(Cl)c(O)c3ncccc23)cc1	-90.1*	0.708µM*	7.7%	1.26µM*	-89.0*
COC(=O)CC1C(=O)NCCN1C(=O)CSc1nc2ccccc2c(=O)n1CC(C)C (stereo not drawn)	-9.0	11.2µM*	1.3%	?	-6.6
O=[N+]([O-])c1ccc(Nc2nc(NCCO)nc(N3CCCC3)n2)cc1	-16.1	16.9%	3.8%	-13.3%	-19.3
COc1ccc2oc3cc(NCCN(C)C)ccc3c(=O)c2c1	-70.3*	.	.	.	-74.6*
O=C(O)CCC(=O)c1cccc2ccccc12	1.5	-32.5%	0.7%	0.1%	0.2
CCc1ccc(-c2cc(C(=O)Nn3cnnc3)c3ccccc3n2)cc1	-1.8	0.891µM*	-5.1%	0.631µM*	3.7
CN(C)S(=O)(=O)c1ccc(SCC(=O)Nc2cccc(S(=O)(=O)N3CCCC3)c2)nc1	1.6	.	.	.	.
COc1ccc(C(=O)CSc2nccn2C)c(OC)c1	8.0	?	17.9%	-25.3%	0.0
CC(C)c1ccc(NC(=S)NN2CCN(C)CC2)cc1	9.2	11.2µM*	-0.1%	14.3%	0.0
CN(C)S(=O)(=O)c1cccc(NC(=O)CSc2cccc3cccnc23)c1	-91.4*	10µM*	-23.8%	?	-91.1*
O=C(/C=C/c1ccco1)Nc1ccccc1N1CCOCC1	0.4	43.3%	5.8%	?	6.6
Cc1cccc(NC(=S)NC(=O)c2ccco2)c1C	-3.5	3.55µM*	16.2%	11.2µM*	-0.8
CCC(=O)NC(=S)Nc1ccc(NC(=S)NC(=O)c2ccccc2)cc1	4.5	3.16µM*	8.4%	?	.
SMILES	Six1-Eya2 blk	RORg inh	p53 reactivator	Gal4-VP16 FLuc	CtBP-E1A inh
O=C(NC(=S)N(CCO)Cc1ccccc1)c1ccc(F)cc1Cl	4.3	0.562µM*	-4.3%	2.82µM*	5.8
O=C(CCc1ccccc1)NNC(=S)NC(=O)c1ccc(Cl)cc1	0.5	12.6µM*	6.2%	11.2µM*	2.2
COc1ccc(-n2c(=S)[nH]c3cc(C(=O)O)ccc3c2=O)cc1	-4.5	2.2%	-1.2%	0.3%	5.0
CC(C)CNC(=S)NC(=O)c1ccccc1Cl	1.9	5.01µM*	?	11.2µM*	-13.8
O=C(NCc1cccnc1)c1ccccc1CCc1ccccc1	2.8	3.6%	1.1%	4.4%	.
C=CCn1cc(/C=N\NC(=O)c2cc3c(ccc4ccccc43)o2)c2ccccc21	2.3	5.62µM*	-1.2%	-22.0%	-1.5
CCC1=NN2C(=N)/C(=C\c3cccn3-c3cccc(Cl)c3)C(=O)N=C2S1	-11.8	11.2µM*	1.5%	6.8%	-1.7
NCCC[C@@H](CC(=O)N[C@@H]1CCNC[C@H]1C(=O)N[C@H](CC(=O)N[C@@H](CCC(=O)O)CC(=O)O)Cc1c[nH]c2ccccc12)NC(=O)C[C@H](CO)NC(=O)[C@@H]1CNCC[C@H]1N	.	8.7%	.	-0.5%	.
COc1cc(SC)ccc1C(=O)OC(C)C(=O)Nc1ccc(NC(C)=O)cc1 (stereo not drawn)	-3.6	25.4%	-5.7%	-8.5%	-3.9
Cn1c(=O)c2c(nc(NCc3ccc4c(c3)OCO4)n2Cc2ccc(F)cc2)n(C)c1=O	-21.1	-37.4%	-26.0%	10µM*	-11.7
Cc1nc2cc(N3CCCCC3)c(NC(=O)c3ccncc3)cc2c(=O)n1Cc1ccc(Cl)cc1	.	21.1%	0.8%	-2.6%	.
Clc1ccc(-n2nnnc2SCc2cn3ccccc3n2)cc1	-7.5	?	-2.6%	-21.7%	4.6
COc1cc(NCCCCCCCN)c2ncccc2c1	-13.4	1.58µM*	-25.1%	?	?
O=C(O)c1ccc(-c2noc(-c3ccccc3F)n2)cc1	.	.	.	10µM*	.
CCc1ccc2c(c1)C(NC(C)=O)C(=O)N2CCN1CCOCC1 (stereo not drawn)	-4.7	6.3%	4.3%	-11.4%	4.4
CCOC(=O)c1ccc(N=Cc2cnc(N)nc2N)cc1	22.9	.	.	.	0.0
O=S(=O)(N/N=C\c1ccc(-c2ccccc2Cl)o1)c1ccccc1	-20.5	?	-0.9%	?	-4.7
COc1ccc(N(C)S(=O)(=O)c2cccc(C(=O)Nc3nc4ccccc4[nH]3)c2)cc1	?	3.98µM*	-3.8%	11.2µM*	-20.1
CC(=O)Nc1ccc(-c2csc(NNC(=O)c3ccccc3)n2)cc1	23.5	8.91µM*	2.6%	-3.9%	.
Cc1cccc(NC(=O)CS(=O)(=O)Cc2ccccc2)n1	-0.4	-6.5%	-4.2%	8.7%	-0.8
CCN(CC)S(=O)(=O)c1ccc(C(=O)NC(=S)N(CCO)Cc2ccccc2)cc1	-0.7	1.12µM*	-1.3%	3.16µM*	-8.4
